Out of some 5,500 compounds screened, about 2,000 (36%) were called active. Inconclusive results (about 18%) are left out. No stated cut-off is given here; in the data, active means normalized growth mostly below about 0.91 (no sharp cut-off); inconclusive means no clear call, values can overlap the other calls; inactive means mostly above about 0.92. The list shows a part of the results.
Assay: chemical genetic growth profiling, strain panel (AID 1159580);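 further: tested at 20 µM; growth read once vehicle control cultures reached saturation at 30 °C; 1 = growth at the plate median or of vehicle wells; lower values mean less growth of the strain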
Conditions: growth OD

Measured: normalized growth

CC(C)=CCC[C@](C)(O)C1CC=C(C)CC1 (some centres not stated)
inactive: S. cerevisiae deletion strains, locus YJR043C, strain POL32, hits give low values 1.01 | S. cerevisiae deletion strains, locus YJR066W, strain TOR1, hits give low values 0.953 | S. cerevisiae deletion strains, locus YKL009W, strain mrt4, hits give low values 0.962 | S. cerevisiae deletion strains, locus YKL068W, hits give low values 1.01 | S. cerevisiae deletion strains, locus YKL085W, strain MDH1 (second series), hits give low values 0.991 | S. cerevisiae deletion strains, locus YKL085W, strain MDH1, hits give low values 0.991 | S. cerevisiae deletion strains, locus YKL160W, strain elf1, hits give low values 1 | S. cerevisiae deletion strains, locus YKR001C, strain vps1, hits give low values 0.902 | S. cerevisiae deletion strains, locus YKR026C, strain gcn3, hits give low values 0.976 | S. cerevisiae deletion strains, locus YKR091W, strain srl3, hits give low values 0.98 | S. cerevisiae deletion strains, locus YLL001W, strain dnm1, hits give low values 0.992 | S. cerevisiae deletion strains, locus YLL026W, hits give low values 0.992 | S. cerevisiae deletion strains, locus YLL041C, strain sdh2, hits give low values 0.997 | S. cerevisiae deletion strains, locus YLR027C, strain aat2, hits give low values 0.969 | S. cerevisiae deletion strains, locus YLR039C, strain RIC1, hits give low values 0.964 | S. cerevisiae deletion strains, locus YLR058C, strain SHM2, hits give low values 1.03 | S. cerevisiae deletion strains, locus YLR102C, strain apc9, hits give low values 0.986 | S. cerevisiae deletion strains, locus YLR113W, strain HOG1, hits give low values 1.02 | S. cerevisiae deletion strains, locus YLR221C, strain rsa3, hits give low values 0.982 | S. cerevisiae deletion strains, locus YLR258W, strain gsy2, hits give low values 0.978 | S. cerevisiae deletion strains, locus YLR262C, strain YPT6 (second series), hits give low values 0.998 | S. cerevisiae deletion strains, locus YLR262C, strain YPT6, hits give low values 0.966 | S. cerevisiae deletion strains, locus YLR268W, strain sec22, hits give low values 0.991 | S. cerevisiae deletion strains, locus YLR320W, strain mms22, hits give low values 0.984 | S. cerevisiae deletion strains, locus YLR330W, strain CHS5, hits give low values 1.02 | S. cerevisiae deletion strains, locus YLR342W, strain FKS1 (second series), hits give low values 0.995 | S. cerevisiae deletion strains, locus YLR342W, strain FKS1, hits give low values 0.98 | S. cerevisiae deletion strains, locus YLR357W, strain rsc2, hits give low values 0.944 | S. cerevisiae deletion strains, locus YLR370C, strain arc18, hits give low values 0.96 | S. cerevisiae deletion strains, locus YLR371W, strain rom2, hits give low values 1 | S. cerevisiae deletion strains, locus YLR384C, strain iki3, hits give low values 0.971 | S. cerevisiae deletion strains, locus YLR418C, strain cdc73, hits give low values 0.982 | S. cerevisiae deletion strains, locus YML016C, strain PPZ1, hits give low values 1.01 | S. cerevisiae deletion strains, locus YML032C, strain rad52, hits give low values 0.992 | S. cerevisiae deletion strains, locus YML120C, strain ndi1, hits give low values 0.988 | S. cerevisiae deletion strains, locus YML124C, strain tub3, hits give low values 1 | S. cerevisiae deletion strains, locus YMR058W, strain fet3, hits give low values 0.97 | S. cerevisiae deletion strains, locus YMR078C, strain ctf18, hits give low values 0.976 | S. cerevisiae deletion strains, locus YMR125W, strain sto1, hits give low values 0.967 | S. cerevisiae deletion strains, locus YMR129W, hits give low values 0.992 | S. cerevisiae deletion strains, locus YMR205C, strain PFK2, hits give low values 0.983 | S. cerevisiae deletion strains, locus YMR223W, strain ubp8, hits give low values 0.991 | S. cerevisiae deletion strains, locus YMR231W, strain pep5, hits give low values 0.965 | S. cerevisiae deletion strains, locus YMR307W, strain GAS1, hits give low values 1.13 | S. cerevisiae deletion strains, locus YNL067W, strain RPL9B, hits give low values 1.01 | S. cerevisiae deletion strains, locus YNL071W, strain lat1, hits give low values 0.98 | S. cerevisiae deletion strains, locus YNL153C, strain GIM3, hits give low values 1.01 | S. cerevisiae deletion strains, locus YNL183C, strain NPR1, hits give low values 0.954 | S. cerevisiae deletion strains, locus YNL209W, strain ssb2, hits give low values 0.98 | S. cerevisiae deletion strains, locus YNL233W, strain BNI4, hits give low values 1.04 | S. cerevisiae deletion strains, locus YNL248C, strain rpa49, hits give low values 0.978 | S. cerevisiae deletion strains, locus YNL250W, strain rad50, hits give low values 1 | S. cerevisiae deletion strains, locus YNL271C, strain bni1, hits give low values 0.988 | S. cerevisiae deletion strains, locus YNL298W, strain CLA4, hits give low values 1.01 | S. cerevisiae deletion strains, locus YNL307C, strain MCK1, hits give low values 0.983 | S. cerevisiae deletion strains, locus YNL322C, strain KRE1 (second series), hits give low values 0.982 | S. cerevisiae deletion strains, locus YNR049C, strain mso1, hits give low values 0.979 | S. cerevisiae deletion strains, locus YNR052C, strain pop2, hits give low values 0.994 | S. cerevisiae deletion strains, locus YOL012C, strain htz1 1.39 | S. cerevisiae deletion strains, locus YOL147C, strain pex11, hits give low values 0.981 | S. cerevisiae deletion strains, locus YOR001W, strain rrp6, hits give low values 0.975 | S. cerevisiae deletion strains, locus YOR061W, strain CKA2, hits give low values 1.03 | S. cerevisiae deletion strains, locus YOR069W, strain VPS5, hits give low values 1.02 | S. cerevisiae deletion strains, locus YOR070C, strain gyp1, hits give low values 1.02 | S. cerevisiae deletion strains, locus YOR080W, strain dia2, hits give low values 0.979 | S. cerevisiae deletion strains, locus YOR083W, strain WHI5, hits give low values 0.987 | S. cerevisiae deletion strains, locus YOR106W, strain vam3, hits give low values 0.947 | S. cerevisiae deletion strains, locus YOR136W, strain idh2, hits give low values 0.992 | S. cerevisiae deletion strains, locus YOR144C, strain elg1, hits give low values 0.989 | S. cerevisiae deletion strains, locus YOR184W, strain ser1, hits give low values 0.994 | S. cerevisiae deletion strains, locus YOR231W, strain MKK1, hits give low values 0.993 | S. cerevisiae deletion strains, locus YOR265W, strain rbl2, hits give low values 0.98 | S. cerevisiae deletion strains, locus YOR270C, strain vph1, hits give low values 0.932 | S. cerevisiae deletion strains, locus YOR290C, strain snf2, hits give low values 0.969 | S. cerevisiae deletion strains, locus YOR316C, strain cot1, hits give low values 0.986 | S. cerevisiae deletion strains, locus YPL051W, strain arl3, hits give low values 0.981 | S. cerevisiae deletion strains, locus YPL055C, strain LGE1, hits give low values 1.04 | S. cerevisiae deletion strains, locus YPL078C, strain atp4, hits give low values 0.988 | S. cerevisiae deletion strains, locus YPL106C, strain sse1, hits give low values 0.981 | S. cerevisiae deletion strains, locus YPL240C, strain hsp82, hits give low values 0.977 | S. cerevisiae deletion strains, locus YPL256C, strain CLN2, hits give low values 0.99 | S. cerevisiae deletion strains, locus YPR119W, strain clb2, hits give low values 1.01 | S. cerevisiae deletion strains, locus YPR141C, strain kar3, hits give low values 1 | S. cerevisiae deletion strains, locus YPR163C, strain tif3, hits give low values 0.973 | S. cerevisiae deletion strains, locus YPR167C, strain met16, hits give low values 1.02 | S. cerevisiae deletion strains, strain wtn01, hits give low values 0.974 | S. cerevisiae strains, strain wild type, hits give low values 1.02

— PubChem BioAssay AID1159580 (chemical genetic matrix, 2015)
